GALR2 ag: activates the human galanin receptor 2. O43603. activation, % (concentration not given with the values). AID 803. 140,000 compounds, 0.48% hits. GALR2-expressing cells, agonist activation read-out; in the data active = activation above about 5%, passing the limit was not always enough;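 also: 0% = vehicle buffer wells and 100% = reference agonist at full effect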
Smad3 inh: blocks human Smad3 binding to FoxH1 peptide | P84022 | 88,000 compounds, 0.29% hits | TR-FRET Smad3/Dy647-FoxH1 peptide binding, europium anti-His | inhibition, % at 25 µM;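 active = compounds that reduce the energy-transfer binding signal between the protein and its labelled peptide by more than half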;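 also: 0% = Smad3 plus labelled peptide maximal FRET and 100% = peptide-only background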
Target sequence (P84022 whole entry, looked up): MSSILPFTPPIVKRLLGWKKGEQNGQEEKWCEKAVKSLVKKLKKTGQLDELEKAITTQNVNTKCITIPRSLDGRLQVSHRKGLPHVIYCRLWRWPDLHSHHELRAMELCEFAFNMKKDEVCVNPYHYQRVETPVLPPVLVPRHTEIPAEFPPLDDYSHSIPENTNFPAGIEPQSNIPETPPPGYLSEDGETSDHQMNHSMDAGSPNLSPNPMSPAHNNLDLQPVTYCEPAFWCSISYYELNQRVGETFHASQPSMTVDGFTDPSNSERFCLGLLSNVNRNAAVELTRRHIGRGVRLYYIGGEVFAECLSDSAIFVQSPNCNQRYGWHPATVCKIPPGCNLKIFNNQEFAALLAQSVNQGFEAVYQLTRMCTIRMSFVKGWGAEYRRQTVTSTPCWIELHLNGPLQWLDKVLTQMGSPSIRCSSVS
GALR2 blocker: antagonists of human galanin receptor 2 (GALR2); O43603; GALR2-expressing cells, antagonist mode; inhibition, % at 4 µM; 140,000 compounds, 0.39% hits; AID 828;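 also: cells stimulated with galanin 1-16 at roughly its EC80; 0% = agonist challenge control and 100% = basal control without agonist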
MT1-MMP txn act: activates MT1-MMP transcription; activation factor at 10 µM; 86,000 compounds, 0.16% hits; AID 750; HT1080 MT1-MMP promoter luciferase reporter, luminescence, overnight; stronger effect = higher value;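 active = activation factor of at least 2 for MT1-MMP transcription at 10 µM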
S1P2 blocker: S1P2 (human) receptor antagonism; O95136; cell-based S1P2 antagonist assay, inhibition at 5 uM; inhibition, % at 5 µM; 97,000 compounds, 0.21% hits; AID 736; in the data active = inhibition above about 45%;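 also: CRE beta-lactamase reporter cells expressing human S1P2 stimulated with S1P; 0% = agonist at EC80 alone and 100% = agonist plus reference antagonist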
Target sequence (O95136 whole entry, looked up): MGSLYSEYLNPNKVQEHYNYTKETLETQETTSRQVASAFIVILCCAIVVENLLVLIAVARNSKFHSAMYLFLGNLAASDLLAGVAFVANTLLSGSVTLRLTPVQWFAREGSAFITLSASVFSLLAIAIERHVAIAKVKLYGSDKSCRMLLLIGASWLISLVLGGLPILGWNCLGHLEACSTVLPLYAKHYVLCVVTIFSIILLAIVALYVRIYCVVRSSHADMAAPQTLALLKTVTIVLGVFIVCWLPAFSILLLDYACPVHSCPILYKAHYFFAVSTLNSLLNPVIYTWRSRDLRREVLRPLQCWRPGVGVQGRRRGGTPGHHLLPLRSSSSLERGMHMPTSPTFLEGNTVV
S1P2 agonist: agonists of human S1P2 receptor. O95136. S1P2-expressing cell line, agonist reporter read-out. activation, % at 4.5 µM. 97,000 compounds, 0.46% hits; in the data active = activation above about 16%;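 also: 0% = vehicle low control and 100% = maximal reference agonist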
GALR2 agon conf: confirmation of human galanin receptor 2 (GALR2) agonists; shares compounds with GALR2 ag; GALR2-expressing cells, agonist activation; activation, % at 5.6 µM; 460 compounds, 10% hits; AID 864; in the data active = activation above about 8.4%;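 also: 0% = buffer-only vehicle wells and 100% = full reference agonist response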
BLA activ ctr: counter-screen for GALR2 agonists: beta-lactamase reporter activators; shares compounds with GALR2 ag; CHO NFAT-bla reporter, beta-lactamase FRET activation; activation, % at 5.6 µM; 460 compounds, 10% hits;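 active = activation above the screen-wide mean activation plus 3 SD, cut at about 8% in these data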;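 also: 0% = DMSO with PBS wells and 100% = thapsigargin positive control wells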
GALR2 ant conf: confirmation of human galanin receptor 2 (GALR2) antagonists; inhibition, % at 4 µM; shares compounds with GALR2 blocker; 480 compounds, 60% hits; AID 866; GALR2-expressing cells, antagonist mode, inhibition;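 also: cells stimulated with galanin at about its EC80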
BLA inh counter: inhibits beta-lactamase reporter in GALR2 antagonist counterscreen. shares compounds with GALR2 blocker. CHO NFAT-BLA reporter, beta-lactamase FRET, thapsigargin-stimulated. inhibition, % at 4.2 µM. 480 compounds, 36% hits;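 active = inhibition above the mean inhibition across tested compounds plus 3 SD, cut at about 27% in these data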;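 also: 0% = 500 nM thapsigargin stimulated wells and 100% = unstimulated BSA only wells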
Active calls of the source: *; nt = not tested or not shown. Shown are actives, neighbours in structure and some others; about 1.4% of the full set was active somewhere. Rule as the data show it, unless noted: active = inhibition above about 27%; inactive = the rest.

SMILES	GALR2 ag	Smad3 inh	GALR2 blocker	MT1-MMP txn act	S1P2 blocker	S1P2 agonist	GALR2 ant conf	BLA inh counter	others
Nc1ccc2c(C(F)(F)F)cc(=O)oc2c1	1.6	13.8	39.1*	1.1	35.0	2.8	22.9	45.6*
CCOC(=O)c1c(C)nc2sc(C(=O)Nc3ccc(C(C)=O)cc3)c(N)c2c1-c1ccc(OC)cc1	1.9	nt	29.8*	nt	26.5	-7.5	20.5	37.5*
Cc1ccc2nsnc2c1NC(=O)c1ccc(-c2cc(Cl)ccc2Cl)o1	10.1	nt	37.9*	nt	28.1	4.0	23.4	20.5	GALR2 agon conf=10.7*;BLA activ ctr=3.3
CCN(CC)c1ccc2cc(-c3nc(-c4ccc(OC)cc4)cs3)c(=O)oc2c1	-4.0	nt	78.1*	nt	nt	nt	75.3*	85.0*
CCOC(=O)c1cc2c(=O)n3ccccc3nc2n(Cc2ccco2)c1=NC(=O)c1cccnc1	-0.7	5.5	-5.5	1.1	7.1	2.5	nt	nt
Cc1ccc(NC(=O)CC(O)(C(F)(F)F)C(F)(F)F)c(Br)c1	-4.1	2.5	27.7*	1.2	-2.3	-8.6	10.2	5.2
COc1cccc(COc2cc3ccccc3nc2C)c1	-1.9	nt	39.8*	nt	57.3*	-4.2	36.7*	10.3
COc1cc(/C=C(/C(=O)c2cccs2)c2nc3ccccc3[nH]2)cc(OC)c1O	-3.1	18.1	32.2*	0.8	44.3	-9.0	31.5*	34.5*
O=C(/C=C/c1ccccc1F)c1cccc([N+](=O)[O-])c1	-0.5	nt	-2.5	nt	nt	nt	nt	nt
C/C(Cn1nnc2ccccc21)=N\OC(=O)c1ccccc1C	-0.5	nt	5.3	nt	nt	nt	nt	nt
COc1ccc(-c2ccc3c(N)c(C(=O)c4cccc(OC)c4)sc3n2)cc1	-2.7	nt	29.4*	nt	17.7	-7.6	20.3	23.3
COC(=O)Cc1c(C)c2ccc(OC(=O)c3ccco3)cc2oc1=O	2.9	-3.6	-1.6	1.2	2.1	1.6	nt	nt
CCOC(=O)C(=CNc1ccc(NC2=NCC(C)S2)cc1)C(=O)OCC (centres undefined)	2.1	nt	32.6*	nt	nt	nt	45.0*	37.2*
COc1cc(/C=C2\SC(=Nc3ccccc3)N(CCc3c[nH]c4ccccc34)C2=O)ccc1OC(C)C(=O)O (centres undefined)	1.2	nt	-16.0	nt	nt	nt	nt	nt
COc1cc(NCCC(=O)O)c2ncccc2c1	nt	5.8	nt	nt	nt	nt	nt	nt
[N-]=[N+]=N[C@@H]1[C@@H](O)[C@H](CO)O[C@@H]1n1cnc2c(N)ncnc21	nt	8.1	nt	nt	nt	nt	nt	nt
CC1(C)CC(=O)C2=C(C1)Nc1ncnn1C2c1ccccn1 (centres undefined)	23.1*	1.7	11.4	1.2	-1.3	-6.8	nt	nt	GALR2 agon conf=-0.9;BLA activ ctr=-2.0
CCOC(=O)/C(C#N)=C/c1ccc(OC)c(OC)c1	16.1*	-4.7	-19.6	nt	-39.4	-2.1	nt	nt	GALR2 agon conf=-1.1;BLA activ ctr=-2.5
CCc1nnc(NC(=O)C=C(C)C)s1	-4.5	-4.4	27.7*	1.4	5.7	-1.8	9.2	11.0
COc1ccc(/C=N/NC(=O)C(N)=O)c(OC)c1OC	-1.6	nt	27.1*	nt	nt	nt	8.7	12.6
O=C(O)C(Cc1ccccc1)N1Cc2ccccc2C1=O (centres undefined)	10.7	20.5	-2.8	1.1	-3.7	-4.7	nt	nt	GALR2 agon conf=-0.9;BLA activ ctr=-2.6
N[C@@H](Cc1cccc([N+](=O)[O-])c1)C(=O)O	nt	11.8	nt	nt	nt	nt	nt	nt
O=C(O)C[C@H](Cc1ccccc1Cl)C(=O)O	nt	-0.2	nt	nt	nt	nt	nt	nt
CC(=O)Nc1c(S(=O)(=O)c2ccccc2)c2nc3ccccc3nc2n1Cc1ccccc1	10.1	nt	-7.0	nt	3.7	4.0	nt	nt	GALR2 agon conf=0.7;BLA activ ctr=6.2
O=C(O)/C(=C\c1ccccc1)Cc1ccccc1	nt	13.9	nt	nt	nt	nt	nt	nt
SMILES	GALR2 ag	Smad3 inh	GALR2 blocker	MT1-MMP txn act	S1P2 blocker	S1P2 agonist	GALR2 ant conf	BLA inh counter	others
O=c1c2c(-c3cccs3)csc2ncn1-c1ccc(Br)cc1	-0.4	-12.3	55.2*	1.1	-38.0	1.6	13.4	8.1
NCCSC[C@H](N)C(=O)O	nt	2.8	nt	nt	nt	nt	nt	nt
S=C(Nc1cccc(Cl)c1)Nc1cccc2cnccc12	-0.8	nt	30.0*	nt	nt	nt	21.6	10.6
CN(C)Cc1ccc(-c2cc3onc(-c4ccccc4)c3c(=O)n2C)cc1	nt	-8.9	nt	nt	nt	nt	nt	nt
Cc1cc(/C=N/n2cnnc2)c(C)n1-c1ccc(OCc2ccc(Cl)cc2Cl)cc1	0.2	9.1	28.6*	nt	73.8*	-5.6	44.6*	22.1
CN1CCN(c2nc3c(c(=O)n(C)c(=O)n3C)n2C)CC1	nt	0.4	nt	nt	nt	nt	nt	nt
Cc1c(Cl)cc(C(C)(C)C)c(O)c1Cc1c(C)c(Cl)cc(C(C)(C)C)c1O	nt	15.8	nt	nt	nt	nt	nt	nt
Cc1cccc(C(=O)N=c2c(C#N)cc3c(=O)n4cccc(C)c4nc3n2Cc2ccco2)c1	8.2	0.4	-8.2	1	6.3	3.4	nt	nt	GALR2 agon conf=5.0;BLA activ ctr=8.3*
COc1ccc(/C=N/NC(=O)c2nc(-c3ccccc3)cc(-c3ccccc3)n2)cc1OC	-2.8	nt	-0.4	nt	29.2	-12.5	nt	nt
CCOC(=O)COn1c(=O)c[n+]([O-])c2ccccc21	-1.6	1.9	-18.6	1.2	-3.9	-0.5	nt	nt
CN1CCc2nc(N)nc(-c3nc(N)nc4c3CN(C)CC4)c2C1	nt	22.8	nt	nt	nt	nt	nt	nt
COc1ccc(Nc2nc(N3CCCC3)c3ccccc3n2)cc1	0.6	-8.1	29.7*	0.8	nt	nt	35.6*	13.8
O=C1/C(=C/c2ccc(N3CCOCC3)o2)SC(=Nc2ccccc2)N1CCc1c[nH]c2ccccc12	1.8	nt	27.5*	nt	67.5*	-7.8	27.0*	43.2*
CC[C@](N)(C(=O)O)C(C)C	nt	-4.9	nt	nt	nt	nt	nt	nt
CC(=O)Nc1ccccc1C=C1c2ccccc2-c2ccccc21	nt	13.2	nt	nt	nt	nt	nt	nt
COc1ccc(Cl)cc1NC(=O)C1CCCN(S(=O)(=O)c2cccc3nonc23)C1 (centres undefined)	-1.0	10.1	31.0*	nt	5.7	-8.8	22.3	6.5
Cc1ccc(C)c(OCCCCn2ccnc2)c1	11.2	14.4	-7.6	1.1	-16.5	-2.9	nt	nt	GALR2 agon conf=0.3;BLA activ ctr=2.4
O=C(/C=C/c1ccc(Cl)cc1)NC(=S)Nc1ccc(NC(=O)c2ccco2)cc1	-2.2	nt	46.4*	nt	nt	nt	53.0*	23.4
CCCCCOc1ccc(Br)cc1CSC(=N)N	0.4	nt	33.3*	nt	nt	nt	37.7*	76.9*
Cc1ccc(NC(=O)C2C3CC4OC(=O)C2C4C3)cc1Cl (centres undefined)	38.4*	1.3	0.8	1	-9.8	-6.6	nt	nt	GALR2 agon conf=-0.1;BLA activ ctr=-0.4
C[C@@]12C[C@H](O)[C@@H]3[C@H](CCC4=CC(=O)CC[C@]43C)[C@H]1CC[C@H]2c1csc(-c2ccccc2)n1	nt	0.4	nt	nt	nt	nt	nt	nt
CN(C)CCNc1oc(/C=C/c2ccccc2)nc1C#N	0.6	nt	-13.8	nt	nt	nt	nt	nt
N=c1oc2cc(O)ccc2cc1C(=O)Nc1nc2ccccc2s1	25.5*	nt	-36.8	nt	nt	nt	nt	nt	GALR2 agon conf=35.5*;BLA activ ctr=93.8*
CC(C)Cc1nc2sc3c(NCc4ccco4)ncnc3c2c2c1COC(C)(C)C2	-0.7	nt	-8.3	nt	-64.2	1.4	nt	nt
O=C1NC(c2ccco2)Nc2sc3c(c21)CCN(Cc1ccccc1)C3 (centres undefined)	15.8*	-5.0	-8.2	1.1	-10.1	8.9	nt	nt	GALR2 agon conf=-0.4;BLA activ ctr=0.6
